Results from PubChem BioAssay (NCI).
About 83,000 compounds went through this panel and 20% of them were active in at least one assay; those are over-represented in the sample as a whole.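 Method: cells in 96-well plates; compound added at one concentration; 48 h incubation; percent growth measured; values under 10 scored active.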 Values without a mark were called inactive. Activity calls are given as the source filed them.

Key:
Assay in all cases: NCI-60 one-dose screen, 48 h (100 = growth as untreated, 0 = no growth, -100 = all killed)
Details in all cases: 10 µM unless noted
NCI-H23 lung = system: NCI-H23 lung
NCI-H322M lung = system: NCI-H322M lung
HOP-62 NSCLC = system: HOP-62 NSCLC
NCI-H460 lung = system: NCI-H460 lung
HOP-92 NSCLC = system: HOP-92 NSCLC
NCI-H522 lung = system: NCI-H522 lung
A549/ATCC NSCLC = system: A549/ATCC NSCLC
786-0 renal = system: 786-0 renal
COLO 205 colon = system: COLO 205 colon

Row | SMILES | growth (NCI-H23 lung) | growth (NCI-H322M lung) | growth (HOP-62 NSCLC) | growth (NCI-H460 lung) | growth (HOP-92 NSCLC) | growth (NCI-H522 lung) | growth (A549/ATCC NSCLC) | growth (786-0 renal) | growth (COLO 205 colon)
1 | CC(CN)[C@@H]1CC[C@]2(CO)CC[C@]3(C)[C@H](CC[C@@H]4[C@@]5(C)CCC(NCCO)C(C)(C)[C@@H]5CC[C@]43C)[C@@H]12 (stereo partly specified) | 89.6% | 86.8% | 86.6% | 4.46% (active) | 61.6% | 59.3% | 59.2% | 59.2% | 67.5%
2 | CC(=O)c1ccc(Nc2nccc(-c3ccc(Cl)cc3)n2)cc1 | 84.2% | 100% | 108% | 85.5% | 109% | 90.8% | 87% | 101% | 105%
3 | CCOC(=O)c1c2c(n3ccc(NC(=O)CCN4CCCC4)cc13)C(=O)c1ncccc1C2=O | -72.5% (active) | -76.7% (active) | -68.5% (active) | -79.9% (active) | 56.2% | -37% (active) | -66.6% (active) | -88.2% (active) | 15.4%
4 | CC(Cc1cccc2ccccc12)C(N)=O (stereo unspecified) | 99.9% | 98.1% | 94.6% | 110% | 81.1% | 96.6% | 96.7% | 97.7% | 111%
5 | O=C(/C=C/C12c3ccccc3C(c3ccccc31)C1C(=O)NC(=O)C12)c1cccs1 (stereo unspecified) | 37.4% | 31.9% | 41.3% | 17.3% | 37.1% | – | 43.5% | 43.4% | 44%
6 | COc1ccccc1/C=C/C1=C(C)CCC(c2ccccc2OC)C1C (stereo unspecified) | 26.8% | 33.4% | 17.3% | 3.73% (active) | -35% (active) | -45% (active) | 21.2% | 12% | -45.3% (active)
7 | CCCS(=O)(=O)Nc1cccc(Nc2ncnc3cc(NC(=O)CCl)ccc23)c1Cl | -52.2% (active) | 3.52% (active) | -77.3% (active) | -41.1% (active) | -85.9% (active) | -60% (active) | -5.2% (active) | -88.2% (active) | -68.9% (active)
8 | O=C(Oc1ccccc1)c1cc(O)c(O)c(O)c1 | 72.3% | 54.8% | 54.9% | 28% | 79.6% | 53.3% | 68.9% | 55% | 99.2%
9 | c1ccc2cc(Cn3cc[n+](Cc4ccc5ccccc5c4)c3)ccc2c1 | 41.6% | 62.8% | 42.1% | 39.6% | -13.3% (active) | -11.7% (active) | 67.6% | 52.2% | -73.9% (active)
10 | CCCCCCCC/C=C\CCCCCCCCOc1ccc(CC(=O)NCC[N+]2(C)CCCC2)cc1 | 58.7% | 88.5% | 22.5% | 25.3% | 57.4% | 48.7% | 73.7% | 48.6% | -74.1% (active)
11 | O=C(CSc1nnc(-c2ccc(Cl)c(Cl)c2)n1-c1ccccc1)Nc1ccc(C(=O)/C=C/c2ccc(Cl)cc2)cc1 | 95.4% | 96.9% | 91.1% | 99.5% | 80.7% | – | 68.9% | 88.6% | 93.3%
12 | CCCCCC(C)(O)C(C(=O)O)c1ccccc1 (stereo unspecified) | 107% | 104% | 101% | 109% | 94.1% | 95% | 99.6% | 99.2% | 118%
13 | Nc1ncnc2c1N=C(c1ccc([N+](=O)[O-])cc1)CC(c1ccc3c(c1)OCO3)N2 (stereo unspecified) | 83.8% | 87.3% | 86.6% | 96.2% | 34% | – | 96.6% | 98.7% | 96.2%
14 | O=C(OCC(O)(CO)C(=O)NC12CC3CC(CC(C3)C1)C2)c1ccc(Cl)cc1 (stereo unspecified) | 97.6% | 103% | 103% | 105% | 101% | – | 91.4% | 99.4% | 102%
15 | O=C(CNc1ncco1)Nc1ccc(S(=O)(=O)c2ccc(NC(=O)CNc3ncco3)cc2)cc1 | 4.33% (active) | 75.2% | 32.7% | -60.4% (active) | 81% | -96.9% (active) | 6.88% (active) | 20.9% | -59.9% (active)
16 | Cc1oc2ccc(O)c(CN3CCCCCC3)c2c1C(=O)Nc1ccc(C(F)(F)F)cc1 | 69.9% | 69.3% | 70.4% | 51.5% | 34.9% | 72.5% | 61.2% | 49.5% | 48.7%
17 | Cc1cc2c(c(C)n1)CN(C(=O)Nc1nc(-c3cncs3)ccc1N)C2 | 104% | 97.8% | 99.6% | 106% | 90.1% | – | 111% | 102% | 110%
18 | Cc1c2cnccc2c(C)c2c1c1cc(C(=O)O)ccc1n2C | -32.4% (active) | -1.54% (active) | -8.17% (active) | 1.58% (active) | -3.06% (active) | -47.8% (active) | 8.95% (active) | 22.3% | -9.71% (active)
19 | O=C(/C=C/c1ccc(Cl)cc1)c1ccc(Nc2ccnc3cc(Cl)ccc23)cc1 | 71.1% | 89.6% | 72.2% | 133% | 15.2% | 88.3% | 62.7% | 62.8% | 107%
20 | CCOC(=O)/C(=C\c1ccccc1Cl)P(=O)(OCC)OCC | 46.6% | 75.4% | 118% | 61.9% | 60% | 34% | 64.9% | 75.8% | 52.9%
21 | C(=N\Nc1nnc2n1N=C(c1ccccc1)CS2)/c1ccc(OCc2ccccc2)cc1 | 103% | 107% | 110% | 106% | 110% | 88.1% | 91.1% | 110% | 112%
22 | O=C1/C(=C/c2cccc(Br)c2)COc2ccc(O)c(O)c21 | 17% | 25.7% | -30.8% (active) | 5.86% (active) | -41.1% (active) | -67.6% (active) | 11.2% | -86.9% (active) | 6.56% (active)
23 | O=c1ccc2nc(-c3ccccc3)nn(-c3ccccn3)c-2c1 | 90.8% | 102% | 95.9% | 106% | 55.8% | – | 103% | 63.5% | -68.8% (active)
